{"source": "paper PMC4336329", "about": "(PLoS ONE, 2015)", "note": "Hit rate of the full screen: of about 310,000 compounds, about 14,000 (4.5%) showed an effect of 50% or more. Effects have a minus sign here. For the sample, strong results were picked, then their nearest neighbours and some compounds at random.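 Also: peak tail current of the secondary pulse compared with the same well before compound.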", "data": [{"biological_target": "human ether-à-go-go-related gene (hERG) potassium channel (human, UniProt Q12809)", "sequence (Q12809 whole entry, looked up)": "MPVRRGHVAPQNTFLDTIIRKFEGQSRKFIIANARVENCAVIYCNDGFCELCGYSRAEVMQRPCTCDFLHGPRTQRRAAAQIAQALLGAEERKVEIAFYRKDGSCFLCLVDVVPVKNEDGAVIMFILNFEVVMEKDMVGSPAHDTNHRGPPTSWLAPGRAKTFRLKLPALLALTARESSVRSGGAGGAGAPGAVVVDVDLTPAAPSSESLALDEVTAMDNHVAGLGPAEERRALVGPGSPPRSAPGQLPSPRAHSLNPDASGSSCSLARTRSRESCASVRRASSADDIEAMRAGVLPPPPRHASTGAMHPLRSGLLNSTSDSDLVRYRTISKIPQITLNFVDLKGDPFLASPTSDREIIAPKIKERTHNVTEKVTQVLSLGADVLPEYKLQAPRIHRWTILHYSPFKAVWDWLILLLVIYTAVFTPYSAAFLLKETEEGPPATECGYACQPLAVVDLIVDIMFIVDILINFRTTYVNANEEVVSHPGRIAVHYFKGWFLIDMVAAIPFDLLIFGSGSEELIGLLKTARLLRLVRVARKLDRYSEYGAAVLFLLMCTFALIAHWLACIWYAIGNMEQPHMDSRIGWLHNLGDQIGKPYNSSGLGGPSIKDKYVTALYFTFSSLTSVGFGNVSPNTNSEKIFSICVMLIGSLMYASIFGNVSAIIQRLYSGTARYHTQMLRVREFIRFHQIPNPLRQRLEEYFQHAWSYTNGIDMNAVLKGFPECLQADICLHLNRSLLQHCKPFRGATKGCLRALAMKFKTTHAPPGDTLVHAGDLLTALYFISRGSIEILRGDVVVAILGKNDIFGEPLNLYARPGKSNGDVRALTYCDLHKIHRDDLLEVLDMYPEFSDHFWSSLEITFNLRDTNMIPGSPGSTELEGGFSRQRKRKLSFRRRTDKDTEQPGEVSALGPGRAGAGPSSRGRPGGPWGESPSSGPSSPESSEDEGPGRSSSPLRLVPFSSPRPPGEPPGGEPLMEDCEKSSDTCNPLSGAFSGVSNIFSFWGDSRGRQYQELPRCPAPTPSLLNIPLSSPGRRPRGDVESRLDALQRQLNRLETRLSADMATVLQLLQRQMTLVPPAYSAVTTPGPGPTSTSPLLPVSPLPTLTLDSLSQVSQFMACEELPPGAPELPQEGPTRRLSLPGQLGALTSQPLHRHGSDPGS", "experiment": "primary screen, population patch clamp on CHO cells stably expressing hERG; higher = less effect of the substance", "units": {"hERG current change (%, negative = inhibition) at 10uM": "%"}, "values": [{"smiles": "Cc1ccc(-c2cc(C(=O)NCCCn3ccnc3)no2)cc1", "hERG current change (%, negative = inhibition) at 10uM": -42.9}, {"smiles": "Cc1ccc([N+](=O)[O-])c(NC(=O)COC(=O)C2CC3CCCC(C2)C3=O)c1C", "note": "(stereo not drawn)", "hERG current change (%, negative = inhibition) at 10uM": 13.8}, {"smiles": "CCOC(=O)N1CCN(C(=O)COc2ccc3oc4c(c3c2)CCCC4)CC1", "hERG current change (%, negative = inhibition) at 10uM": -50.6}, {"smiles": "CCn1nc(C(=O)OCC(=O)NCC(C)C)c2ccccc2c1=O", "hERG current change (%, negative = inhibition) at 10uM": 0.00988}, {"smiles": "COc1ccc(C(=O)NC(C)CCc2ccccc2)c(O)c1", "note": "(stereo not drawn)", "hERG current change (%, negative = inhibition) at 10uM": -55.5}, {"smiles": "O=C(Nc1ccc2c(c1)OCO2)c1cc(-c2ccc(O)cc2)on1", "hERG current change (%, negative = inhibition) at 10uM": 22.4}, {"smiles": "O=C(O)C1(P(=O)(c2ccccc2)c2ccccc2)CCC1", "hERG current change (%, negative = inhibition) at 10uM": -3.46}, {"smiles": "COc1ccc(N2CCN(C(=O)COc3ccccc3)CC2)cc1", "hERG current change (%, negative = inhibition) at 10uM": -20.6}, {"smiles": "CCCCN(C(=S)Nc1cccc(SC)c1)C1CCN(C(C)=O)CC1", "hERG current change (%, negative = inhibition) at 10uM": -28.9}, {"smiles": "CCOc1ccccc1N=Cc1c(O)c2ccccc2oc1=O", "hERG current change (%, negative = inhibition) at 10uM": 15.4}, {"smiles": "Cl.OC(COCCOc1ccc(Br)cc1)CN1CCCCC1", "note": "(stereo not drawn)", "hERG current change (%, negative = inhibition) at 10uM": -37.1}, {"smiles": "COc1ccc(-c2nnc(SCc3nc4ccccc4s3)n2C(C)C)cc1", "hERG current change (%, negative = inhibition) at 10uM": -67.7}, {"smiles": "Cc1ccc(N2CC(C(=O)N3CCC(C(=O)Nc4nnc(C(C)C)s4)CC3)CC2=O)cc1", "note": "(stereo not drawn)", "hERG current change (%, negative = inhibition) at 10uM": 10.7}, {"smiles": "Cc1cc(=O)[nH]c(SCC(=O)Nc2ccc(C(=O)O)cc2)n1", "hERG current change (%, negative = inhibition) at 10uM": 5.37}, {"smiles": "COc1cc(NC(=O)COC(=O)Cc2ccc(-c3ccccc3)cc2)cc(OC)c1", "hERG current change (%, negative = inhibition) at 10uM": 3.6}, {"smiles": "COCCNC(C(=O)Nc1ccc(C)cc1[N+](=O)[O-])c1ccccc1", "note": "(stereo not drawn)", "hERG current change (%, negative = inhibition) at 10uM": -6.29}, {"smiles": "Cc1cccc(OCC(=O)N/N=C/c2cc([N+](=O)[O-])ccc2N2CCOCC2)c1", "hERG current change (%, negative = inhibition) at 10uM": -9.73}, {"smiles": "CCN(CC)CCN(C(=O)/C=C/c1cccs1)c1nc2ccc(C)cc2s1.Cl", "hERG current change (%, negative = inhibition) at 10uM": -10.8}, {"smiles": "C=CCn1c(NCc2ccco2)nc2ccccc21", "hERG current change (%, negative = inhibition) at 10uM": -8.07}, {"smiles": "CCN(Cc1ccccc1)C(=O)CN1C(=O)c2ccccc2S1(=O)=O", "hERG current change (%, negative = inhibition) at 10uM": -3.97}, {"smiles": "COc1ccc(-c2cc(C(=O)Nc3cc(C)on3)no2)cc1", "hERG current change (%, negative = inhibition) at 10uM": 19.9}, {"smiles": "CC(=O)c1cccc(NC(=O)Nc2ccc(C(=O)N3CCOCC3)cc2)c1", "hERG current change (%, negative = inhibition) at 10uM": -0.351}, {"smiles": "Cc1nc(C)c(-c2csc(Nc3ccc(F)cc3)n2)s1", "hERG current change (%, negative = inhibition) at 10uM": -25.1}, {"smiles": "O=C(C1CCCN(S(=O)(=O)c2ccccc2)C1)N1CCN(c2ccc(F)cc2)CC1", "note": "(stereo not drawn)", "hERG current change (%, negative = inhibition) at 10uM": -75.7}, {"smiles": "CCOc1ccc(OCCOCCN2CCCC2)cc1.O=C(O)C(=O)O", "hERG current change (%, negative = inhibition) at 10uM": 0.376}, {"smiles": "COc1ccccc1CNc1ncnc2c1cnn2-c1ccccc1", "hERG current change (%, negative = inhibition) at 10uM": -12.1}, {"smiles": "CCOC(=O)c1cnn(C)c1NC(=O)c1ccc(Cl)cc1Cl", "hERG current change (%, negative = inhibition) at 10uM": -24.5}, {"smiles": "Cn1nc(C(=O)Nc2nc3ccc(S(C)(=O)=O)cc3s2)ccc1=O", "hERG current change (%, negative = inhibition) at 10uM": -20.7}, {"smiles": "O=C(c1ccccc1)N1CCCCC(Sc2nnc3ccccn23)C1=O", "note": "(stereo not drawn)", "hERG current change (%, negative = inhibition) at 10uM": 5.24}, {"smiles": "CCn1c(SC/C=C/c2ccccc2)nnc1-c1cccs1", "hERG current change (%, negative = inhibition) at 10uM": -66.3}, {"smiles": "COc1ccc(CCNC(=O)c2nonc2N)cc1", "hERG current change (%, negative = inhibition) at 10uM": -15.8}, {"smiles": "Cc1cc(C)c(NC(=O)COC(=O)c2c(C)noc2C)c(Cl)c1", "hERG current change (%, negative = inhibition) at 10uM": 13.8}, {"smiles": "COc1cccc(Nc2cc(N3CCOCC3)c3nonc3c2[N+](=O)[O-])c1", "hERG current change (%, negative = inhibition) at 10uM": -8.87}, {"smiles": "CS(=O)(=O)c1nc(S(=O)(=O)c2ccc(Cl)cc2)c(NCCCN2CCOCC2)s1", "hERG current change (%, negative = inhibition) at 10uM": -46.8}, {"smiles": "COc1ccc(CCC(=O)OC(C)C(=O)c2ccc(C)cc2)cc1", "note": "(stereo not drawn)", "hERG current change (%, negative = inhibition) at 10uM": 0.769}, {"smiles": "O=C(CC1C(=O)NCCN1CC1CCCCC1)NCCc1ccc(F)cc1", "note": "(stereo not drawn)", "hERG current change (%, negative = inhibition) at 10uM": -51.6}, {"smiles": "Cc1nc2ccccn2c1CN(C)C(=O)C1CCC(=O)N(Cc2cccc(F)c2)C1", "note": "(stereo not drawn)", "hERG current change (%, negative = inhibition) at 10uM": -80.2}, {"smiles": "COc1cc(-c2noc(C)c2C#Cc2ccccn2)cc(OC)c1OC", "hERG current change (%, negative = inhibition) at 10uM": -29}, {"smiles": "CC1CN(c2ccc(C(F)(F)F)cc2[N+](=O)[O-])CCN1S(C)(=O)=O", "note": "(stereo not drawn)", "hERG current change (%, negative = inhibition) at 10uM": -56.9}, {"smiles": "OC(C#CCN1CCCC1)c1ccccc1", "note": "(stereo not drawn)", "hERG current change (%, negative = inhibition) at 10uM": -2.28}, {"smiles": "O=C(NCCC(=O)N(Cc1ccco1)Cc1cccs1)c1ccccc1Cl", "hERG current change (%, negative = inhibition) at 10uM": -16.5}, {"smiles": "COC(=O)c1ccc(COC(=O)CNC(=O)c2ccco2)cc1", "hERG current change (%, negative = inhibition) at 10uM": 17.3}, {"smiles": "O=C(Nc1cccnc1Cl)c1cc2ccccc2o1", "hERG current change (%, negative = inhibition) at 10uM": 6.92}, {"smiles": "CCOc1ccc(NC(=O)Cn2nnc(C(=O)NCc3cccs3)c2N)cc1", "hERG current change (%, negative = inhibition) at 10uM": 13.8}, {"smiles": "Cc1ccc(/C=N/NC(=O)NN(C)c2ncc(C(F)(F)F)cc2Cl)cc1", "hERG current change (%, negative = inhibition) at 10uM": -3.09}, {"smiles": "COc1ccc(Nc2nc(N)nc(CN3CCN(c4ccccn4)CC3)n2)cc1", "hERG current change (%, negative = inhibition) at 10uM": -65.1}, {"smiles": "O=[N+]([O-])c1ccccc1S(=O)(=O)N1CCN(C2CCN(Cc3ccccc3)CC2)CC1", "hERG current change (%, negative = inhibition) at 10uM": -51.9}, {"smiles": "O=C(Nc1nccs1)C1CCCN(S(=O)(=O)c2cccc3cccnc23)C1", "note": "(stereo not drawn)", "hERG current change (%, negative = inhibition) at 10uM": -3.72}, {"smiles": "CCCCn1c(CN2CCN(c3cccc(Cl)c3)CC2)nc2c1c(=O)n(C)c(=O)n2C", "hERG current change (%, negative = inhibition) at 10uM": -56.3}, {"smiles": "O=C(Nc1ccc(Cl)c([N+](=O)[O-])c1)c1ccc(NCCCN2CCOCC2)c([N+](=O)[O-])c1", "hERG current change (%, negative = inhibition) at 10uM": -10.2}, {"smiles": "CC(C)N(C(=O)/C=C/c1cccc([N+](=O)[O-])c1)C(C)C", "hERG current change (%, negative = inhibition) at 10uM": -13.8}, {"smiles": "CC(C)S(=O)(=O)c1cnc(N2CCOCC2)nc1N", "hERG current change (%, negative = inhibition) at 10uM": 11.4}, {"smiles": "CCN1CCN(CCNC(=O)C2CCN(Cc3nc(-c4ccc(Cl)cc4)oc3C)CC2)CC1", "hERG current change (%, negative = inhibition) at 10uM": 1.11}, {"smiles": "Cc1ccc(OCCN2CCCC2)cc1.O=C(O)C(=O)O", "hERG current change (%, negative = inhibition) at 10uM": -3.76}, {"smiles": "CNC(=O)CC1C(=O)N(c2ccc(F)cc2)C(=S)N1NC(=O)c1ccc(Br)cc1", "note": "(stereo not drawn)", "hERG current change (%, negative = inhibition) at 10uM": 2.82}, {"smiles": "Cl.c1ccc2c(c1)oc1c(N3CCOCC3)ncnc12", "hERG current change (%, negative = inhibition) at 10uM": 9.53}, {"smiles": "Cc1ccc(C(C(=O)NC2CCCCC2)N(C(=O)c2csnn2)C2CCCC2)o1", "note": "(stereo not drawn)", "hERG current change (%, negative = inhibition) at 10uM": -7.71}]}]}
